In PubChem BioAssay AID1048 (The Scripps Research Institute Molecular Screening Center, 2008) one finds TR-FRET ratio data, which are given here for five compounds.

SMILES strings stand for the structures. The campaign covered roughly 99,000 compounds. About 390 (0.39%) were called active. The sample as a whole holds a higher share of actives than the screen did. Unmarked numbers belong to inactive results. No stated cut-off is given here; in the data, active means TR-FRET ratio above about 2000; inactive means the rest.

The test in a line: TR-FRET detection interference compounds, artefact control for PPARgamma SRC-3 recruitment agonists, biochemical, TR-FRET ratio (AID 1048). To be noted: TR-FRET artefact counter-screen, PPARgamma/SRC-3 format; at 8 µM; active compounds read high.
Turning to `COc1cc(-n2c(=S)[nH]c3ccc(C)cc3c2=O)c(Cl)cc1Cl`, the TR-FRET ratio is 2500 (active).
With `Cc1ccccc1N1C(=O)NC(=O)/C(=C\c2cc(C)n(C)c2C)C1=O` the figure was 1530.
As for `Cc1cccc(-n2c(O)c(/C=N/N3CCOCC3)c(=O)[nH]c2=S)c1`, the figure is 1680.
For `O=C(CCNS(=O)(=O)c1ccccc1)Nc1ccc(Cl)cc1C(=O)c1ccccc1`, the TR-FRET ratio is 1450.
On to `O=C(Cc1ccccc1)N1CCN(C2CCCCCC2)CC1`, for which the TR-FRET ratio was 1380.
